From PubChem BioAssay AID1851 (National Center for Advancing Translational Sciences (NCATS), 2009) come the findings set out here.

Out of some 16,000 compounds screened, about 5,800 (36%) were called active. Inconclusive results (about 23%) are left out. The call rests on the fitted dose curve; in most records, active means well fitted curve in the direction sought with a large enough effect; inconclusive means small, poorly fitted or top-dose-only effect, or effect the other way; inactive means no such curve, though single readings can be large or run the other way. The list shows a part of the results.
On the % scale 0 is the no-effect control and ±100 the full control effect.

This test deals with Cytochrome P450 2C19 (Homo sapiens) (UniProt P33261). Kind of test: Cytochrome panel assay with activity outcomes. The following applies: recombinant CYP, pro-luciferin dealkylation, luminescence, p450-cyp2c19; series mostly up to 57.1 µM; activity, negative = inhibition: at the top concentration.
Cytochrome P450 2C19 (Homo sapiens), sequence (P33261 whole entry, looked up): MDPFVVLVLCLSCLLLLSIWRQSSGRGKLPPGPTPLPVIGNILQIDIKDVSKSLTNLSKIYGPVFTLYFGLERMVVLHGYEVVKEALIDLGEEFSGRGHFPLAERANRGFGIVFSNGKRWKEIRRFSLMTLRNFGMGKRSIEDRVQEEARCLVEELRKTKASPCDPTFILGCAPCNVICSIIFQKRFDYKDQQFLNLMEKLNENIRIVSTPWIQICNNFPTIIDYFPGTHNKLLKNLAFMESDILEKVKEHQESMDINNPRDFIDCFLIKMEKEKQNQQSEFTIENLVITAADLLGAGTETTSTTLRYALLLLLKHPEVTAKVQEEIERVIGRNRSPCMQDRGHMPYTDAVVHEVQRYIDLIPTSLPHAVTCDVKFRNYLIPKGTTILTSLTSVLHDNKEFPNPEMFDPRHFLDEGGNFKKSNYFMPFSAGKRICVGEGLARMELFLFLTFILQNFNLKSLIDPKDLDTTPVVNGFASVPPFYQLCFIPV
In the case of `COCC(=O)N1CCC2(CCN(Cc3ccncc3)CC2)CC1`, the AC50 – broadly, the concentration at which the activity in the assay is half-maximal – is 0.0251 µM (active).

In the case of `O=c1[nH]c(=O)n([C@@H]2C[C@H](O)[C@H](CO)O2)cc1I`, the “activity, negative = inhibition” value is 15.4% [at 25.6 µM] (inactive). On the same count and under the same terms, under `O=c1cc(-c2ccccc2)oc2cc(O)c(O)c(O)c12` stands -2.25% (inactive). With `COc1cccc(C(=O)N(Cc2ccccc2)Cc2cc3cc4c(cc3[nH]c2=O)OCCO4)c1`, the AC50 is 15.8 µM (active). Consider `CN(C)c1ccc(/C=C2\SC(=S)N(Nc3ncc(C(F)(F)F)cc3Cl)C2=O)cc1`, for which the AC50 was 20 µM (active).

For `COc1cccc(C2=NOC(C(=O)NCc3ccccc3)C2)c1` (stereo not drawn), the AC50 is 3.98 µM (active). As to `C=C(C)COc1ccc(-c2n[nH]c(C)c2-c2ccc(OC)cc2)c(O)c1`, the AC50 was 2.24 µM (active). Take `Cc1cc2ccccc2c[n+]1CC(O)C[n+]1cc2ccccc2cc1C`: the activity, negative = inhibition is 3.92% [at 11.4 µM] (inactive). Take `COc1cc(/C=C\C(=O)N2CCC=CC2=O)cc(OC)c1OC`: the “activity, negative = inhibition” value is -7.75% [at 25.6 µM] (inactive).

Consider `O=C1CCCC2=C1C(c1ccc(OS(=O)(=O)c3ccc(Cl)cc3)cc1)C1=C(CCCC1=O)O2`, for which the AC50 was 3.98 µM (active). On to `CCCCCCCCCCCCCCSCC(=O)O`, for which the “activity, negative = inhibition” value was 27.3% (inactive). As to `O=C(CSc1nc2ccccc2o1)Nc1nc2ccccc2s1`, the AC50 was 1.78 µM (active). As for `N#Cc1cccc(-c2nccc(NCc3ccccc3)n2)c1`, the half-maximal activity concentration (AC50) is 10 µM (active).

Take `Cc1cc(N(CN2CCCC2=O)C(=O)c2ccc(F)cc2)no1`: the “activity, negative = inhibition” value was -20.2% (inactive). As for `O=S(=O)(/N=C(/Nc1ccc(F)cc1F)c1ccc(Cl)cc1)c1ccccc1`, the “activity, negative = inhibition” value was -10.4% (inactive). Turning to `O=C(NC(=S)N(CCCCO)C1CCCCC1)c1sc2ccccc2c1Cl`, the AC50 is 7.08 µM (active).

On to `CN(C)c1ccc(N=Cc2nc(-c3ccccc3)oc2O)cc1`, for which the AC50 is 1.78 µM (active). In the case of `COc1ccc(CNc2ccnc(-c3ccccc3CN(C)C)n2)c(OC)c1`, the “activity, negative = inhibition” value was 40.8% (inactive). For `Cc1ccc(C(=O)CNc2nc3c(c(=O)[nH]c(=O)n3C)n2Cc2ccccc2)cc1`, the AC50 is 5.62 µM (active). `CS(=O)(=O)c1ccccc1-c1nc(-c2cc(C(F)(F)F)cc(C(F)(F)F)c2)no1`: the “activity, negative = inhibition” value was -26.9% (inactive). As to `CCNC(=O)C1CC(=O)OC12CCCCC2` (stereo not drawn), the “activity, negative = inhibition” value was -10.2% (inactive).

In the case of `COc1cc2ccccc2cc1C(=O)Nc1ccc(S(=O)(=O)Nc2cc(C)on2)cc1`, the AC50 entry is “inactive”. Turning to `Cc1cc(C)c(Cn2cnc(-c3ccc([N+](=O)[O-])cc3)c2)c(C)c1`, the AC50 was 3.16 µM (active). For `CCOC(=O)C1=C(C)NC2(O)c3ccccc3C(=O)C12O` (stereo not drawn), the “activity, negative = inhibition” value was -23.4% (inactive). Consider `CO[C@H]1COC(=O)CCC[C@H](C)[C@H](OC)COC(=O)C/C=C\[C@@H]1C`, for which the activity, negative = inhibition was -23% [at 11.4 µM] (inactive). Consider `O=C(Nc1ccccc1)N1CCCC2(CCN(C(=O)c3ccco3)CC2)C1`, for which the “activity, negative = inhibition” value was -38.7% (inactive). For the compound `CN1CCCC[C@@H]1CCN1CCCCC1`, the “activity, negative = inhibition” value is 26.3% [at 11.4 µM] (inactive). The same measure, in the same setting: for `O=C(c1ccco1)N1CCC2(CC1)CCN(C(c1ccccc1)c1ccccc1)CC2` the value was -18.3% (inactive). Consider `COC(=O)c1ccc(C2C(Oc3ccccc3)C(=O)N2CCc2ccc(OC)c(OC)c2)cc1` (stereo not drawn), for which the AC50 was 1.58 µM (active). For `COc1ccccc1CNC(=O)c1cc2c(C)nn(Cc3ccc(F)cc3)c2s1`, the AC50 is 11.2 µM (active). In the case of `FC(F)(F)c1ccccc1-c1cc(NCc2cccs2)ncn1`, the AC50 was 0.794 µM (active). Consider `CCNc1ncc2nc(-c3cccc(C#N)c3)c(=O)n(C)c2n1`, for which the “activity, negative = inhibition” value was 3.41% (inactive). For the compound `c1ccc2c(NC3CCNCC3)nc(-c3ccoc3)nc2c1`, the “activity, negative = inhibition” value is 15.9% (inactive).

As to `COc1ccc(NC(=O)N2CCCC3(CCN(C(=O)c4ccco4)CC3)C2)cc1`, the “activity, negative = inhibition” value was -1.82% (inactive). On to `Cc1ccc(NC(=O)N(Cc2ccco2)C(C)c2ccco2)cc1C` (stereo not drawn), for which the AC50 is 5.62 µM (active). With `Cc1nn(C)cc1CNC(=O)CCC(=O)O`, the “activity, negative = inhibition” value was -3.78% (inactive). As to `CCNc1ncc2nc(-c3cc(F)cc(F)c3)c(=O)n(CCOC)c2n1`, the “activity, negative = inhibition” value is -41.4% (inactive). Consider `CC(=O)Nc1cccc(C(=O)OCc2ccc(C(=O)Oc3ccc(Cl)cc3)cc2)c1`, for which the AC50 was 4.47 µM (active). With `Cc1cccc(N2CCN(CC(=O)Nc3ccc(-n4cnnn4)cc3)CC2)c1C`, the “activity, negative = inhibition” value is -15% (inactive). For `CNc1csc(C)c(C)c1=O`, the AC50 was 28.2 µM (active).

For `Oc1ccc(/C=N/NC(=S)NCc2ccco2)cc1`, the AC50 is 10 µM (active).

For `COC(=O)c1cc(-c2ccccc2)sc1NC(=O)CN1C(=O)c2ccccc2C1=O`, the AC50 was 7.08 µM (active). For `CCOC(=O)CSC1=C(C#N)C(c2sccc2C)CC(=O)N1` (stereo not drawn), the AC50 is 7.94 µM (active). Regarding `NCCCCNS(=O)(=O)c1ccc2c(Cl)cccc2c1`, the AC50 is 0.00251 µM (active).

For `Oc1cccc(-c2nc3c4c(ncn3n2)-c2ccccc2CC42CCCC2)c1`, the AC50 is 25.1 µM (active).

Take `CC1CCN(c2ccccc2NC(=S)NC(=O)c2cccs2)CC1`: the AC50 was 8.91 µM (active).

Regarding `Cc1ccccc1-c1nccc(NCc2cccnc2)n1`, the AC50 was 5.01 µM (active). With `CNc1nc(-c2ccccc2CN(C)C)nc2ccccc12`, the “activity, negative = inhibition” value is -18.6% (inactive). Consider `C/C(CCN1CCCCc2nc(C)c(C)cc21)=N\O[C@@H](C)c1cc(-c2c(C)cc(C)cc2C)no1`, for which the activity, negative = inhibition is -41.4% [at 11.4 µM] (inactive).

Take `CC(=O)c1ccc(NC(=O)C2(c3ccccc3)CCOCC2)cc1`: the AC50 was 14.1 µM (active). On to `CCC(CC)C(=O)Nc1ccc(C)c(O)c1`, for which the AC50 was 14.1 µM (active). In the case of `Cc1ccccc1C(=O)Oc1ccc(Br)cc1C(=S)N1CCCC1`, the AC50 is 2.24 µM (active). The same measure, in the same setting: for `COc1cccc(/C(O)=C2/C(=O)C(=O)N(Cc3cccnc3)C2c2ccco2)c1` (stereo not drawn) the value was 14.1 µM (active).
